# Assay outcomes from PubChem.
# The list is not random: actives were taken first. Their share in the collection is about 4.3%.
# MCF10A rereplic: DNA re-replication induction in MCF 10a cells. Potency, µM (titrated, usually from 46.1 µM), without a hit: at the highest dose activity, positive = re-replication, hits mostly activators. hit rate 2.9% among 350,000. AID 624296. MCF 10A DNA re-replication, Hoechst nuclear intensity, 48 h; note: potency is the fitted concentration of half-maximal effect; % of control where 0% means no effect; nearly all actives have a fitted effect of over 50% in size
# SW480 rerep: DNA re-replication induction in SW480 cells; SW480 DNA re-replication, Hoechst DNA content imaging, 48 h; hit rate 1.8% among 340,000; Potency, µM (series often up to 46.1 µM), for the others: at the top dose re-replication activation, actives largely listed as activators; AID 624297; note: potency is the fitted concentration of half-maximal effect; % of control where 0% means no effect; nearly all actives have a fitted effect of over 55% in size
#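 First, 250 cells per well were seeded. Next, compound or vehicle (23 nL) was pinned in, plates sat 48 hr at 37 C. Finally Hoechst was added for 40 min before fluorescence scanning.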
# uPA surface inh: cell surface uPA generation inhibition | cell surface uPA generation assay, qHTS | Potency, µM (highest dose often 38.3 µM), for inactives: at the highest dose activity change, negative = inhibition, most hits filed as inhibitors | hit rate 0.31% among 330,000 | AID 540303; active = well fitted inhibition curve with a large enough effect; inconclusive = small, poorly fitted or top-dose-only effect; inactive = no such curve, though single readings can be large or run the other way; tested in mouse RAW 264.7 cells; note: potency is the fitted concentration of half-maximal effect; % is set by controls: 0 for no effect and ±100 for the full control effect; nearly all actives have a fitted effect of over 55% in size
# Giardia kill: kills Giardia lamblia; Giardia lamblia trophozoite viability; activity change, % at 7.66 µM, hits read low; hit rate 0.15% among 340,000; AID 540267; in the data active = activity change below about -80%; inconclusive = between about -30% and that limit;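 note: parasites exposed to compound for two days anaerobically before the ATP read; % is set by controls: 0 for no effect and ±100 for the full control effect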
#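 ATP-content bioluminescence gauges trophozoite survival. Cells (100/well) receive compound and incubate anaerobically for 48 hrs at 37 deg C; detection reagent follows for 15-30 min at room temperature.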
# The depositor's hits bear a star; u = inconclusive; x = not tested or not shown; ! = a repeat was not active; [ ] = remark or other dose. Unless noted, calls come from the whole dose curve; as a rule, active = well fitted activation curve with a large enough effect; inconclusive = small, poorly fitted or top-dose-only effect; inactive = no such curve, though single readings can be large or run the other way.
SMILES,MCF10A rereplic,SW480 rerep,uPA surface inh,Giardia kill
N#Cc1ccc(OS(=O)(=O)c2ccc(-c3ccon3)s2)cc1,u,5%,-4%,20
Cc1ccc(C(=O)Cc2nc3ccccc3[nH]2)cc1,0%,19%,-7%,-2
O=C(N/N=C/c1ccc([N+](=O)[O-])o1)c1ccncc1,153%,2%,-6%,5
COCCCN(C(=O)C1CCC1)c1c(N)n(Cc2ccccc2)c(=O)[nH]c1=O,-1%,-6%,4%,-17
O=S(=O)(c1ccc(OCC(O)CNC23CC4CC(CC(C4)C2)C3)c(Cl)c1)N1CCOCC1 (stereo unspecified),u,16µM*,-12%,24
CC(Nc1nc(N2CCNCC2)nc2ccccc12)c1ccccc1 (stereo unspecified),46%,13%,-5%,-84*
CN1C[C@@H]2[C@@H]3C(=O)N(C)C(=O)[C@@H]3[C@](C)(C1=O)N2C(=O)c1ccc(Cl)c(Cl)c1,20%,-3%,-7%,-4
Cc1ccc(C)c(OCCn2cc(/C=C(\C#N)C(=O)NCC3CCCO3)c3ccccc32)c1 (stereo unspecified),16µM*,u,-7%,-15
Cc1ccc(CNC(=O)C2CCC(CNc3nc(=S)[nH]c4ccccc34)CC2)cc1 (stereo unspecified),23µM*,14%,-3%,-2
Cn1cnc([N+](=O)[O-])c1S(=O)(=O)c1ccc(Cl)cc1,9.2µM*,u,-16%,0
Cn1c(=O)c(C(=O)c2ccccc2)nc2ccccc21,-1%,-4%,-1%,-21
COc1ccccc1C(=O)COC(=O)c1c(-c2ccccc2)noc1C,15%,u,-7%,-19
CC(C)(C)c1ccc(Cn2c(=O)cnc3ccccc32)cc1,15µM*,u,-14%,-11
O=C(NCc1cccc(C(F)(F)F)c1)C1CC(c2ccccc2C(F)(F)F)=NO1 (stereo unspecified),23µM*,u,u,-4
CCCn1nc(C(=O)Nc2nc(-c3ccccn3)cs2)c2ccccc2c1=O,23µM*,-11%,u,-23
O=C(O)c1ccc(/C=N/NC(=O)C(O)(c2ccccc2)c2ccccc2)cc1,-15%,u,1%,-21
CCc1[nH]nc(C(=O)NC2CCCc3c2cnn3-c2cc(C)cc(C)c2)c1C (stereo unspecified),-18%,u,u,-11
Cc1noc(C)c1COc1ccc(CC(=O)NCc2ccccc2)cc1,5.8µM*,u,u,12
CCCCc1c(C)c(C#N)c2[nH]c3ccccc3n2c1=O,18µM*,-1%,-4%,-6
Cc1nc(NC(=O)c2ccc(Cl)cc2)sc1Cc1ccc2c(c1)OCO2,2.9µM*,5.8µM*,-15%,u
FC(F)(F)c1nnc(-c2ccccc2)nc1Sc1ccccc1,5.2µM*,u,-4%,-4
O=S(=O)(Nc1nc2ccccc2nc1N1CCN(CCO)CC1)c1cc(F)ccc1F,2%,-13%,-4%,11
COCCCNC(=O)CC1C[C@H](C(=O)N2CCCCC2)[C@@]2(CCc3ccccc3)c3[nH]c4ccc(OC)cc4c3CCN2C1=O (stereo partly specified),-1%,18µM*,-5%,5
CC[N+](CC)(CC)CC[C@](O)(c1ccccc1)C1CCCCC1,-2%[20.6 µM],-1%[20.6 µM],x,x
COc1cc(/C=C2/CCc3ccccc3C2=O)cc(OC)c1OC,18µM*,u,-7%,28
SMILES,MCF10A rereplic,SW480 rerep,uPA surface inh,Giardia kill
COCCNC(=O)c1cccc(S(=O)(=O)N2CC3(C)CC2CC(C)(C)C3)c1 (stereo unspecified),3%,-1%,4µM*,-18
Oc1[nH]c(N=C2N=c3ccccc3=N2)c2ccccc12,u,16µM*,-17%,-18
CCc1ccc(C(=O)c2c(N)c(-c3nc(-c4ccc5c(c4)OCO5)cs3)c3ccccn23)cc1,x,x,x,-4
CCCNC(=O)c1ccc(CN2CCc3ccccc3C2)cc1,1%,-10%,3%,18
CN(C)CCSc1nnc2sc3ccccc3n12,0%,0%,9%,-5
CNC(=S)N(CCc1ccc(S(N)(=O)=O)cc1)C1CC(=O)N(c2ccccc2F)C1=O (stereo unspecified),7%[9.22 µM],5.8µM*,-4%,22
CC(C)(C)OC(=O)N(Cc1ccccc1)Cc1ccccc1OCc1ccc(NC(=O)C2CCC2)cc1,u,u,u,29
COc1ccc(CC(=O)N/N=C/c2cccnc2)cc1OC,-27%,-21%,2%,-10
CC(=NNC(=O)c1ccncc1)c1ccccc1O,18µM*,0.58µM*,-15%,-3
S=C1SCN(Cc2ccccn2)CN1Cc1ccco1,4.1µM*,7.3µM*,u,0
COc1ccc(-c2nn(-c3ccccc3)cc2/C=N/Nc2ccc3ccccc3n2)cc1OC,u,26µM*,-10%,5
Fc1ccc(-c2ccc3c(c2)C2CC3CCN2)cc1 (stereo unspecified),13%,-4%[9.22 µM],u,-26
CC(C)(C)c1ccc(OCC(=O)Nc2ccc(C(=O)Nc3ccccc3C(=O)O)cc2)cc1,18µM*,1%,-4%,-23
CCCCn1nnnc1SCC(=O)Nc1sc2c(c1C#N)CCCC2,11µM*,3%,-3%,-2
Cc1cc(OCC(=O)Nc2ccc(F)c(F)c2)nc(C(C)C)n1,u,23µM*,-7%,4
COc1ccc2nc(C)cc(SCC(=O)N/N=C/c3c(OC)ccc4ccccc34)c2c1,-8%,-6%,2%,2
N#CC1CN(C(c2ccccc2)c2ccccc2)C1,-1%,-5%,-1%,4
O/N=C\c1ccc(-c2ccccc2)o1,-79%,u,0%,15
CCOc1ccc(NC(=O)CN2C(=O)NC(CCc3ccccc3)C2=O)cc1OCC (stereo unspecified),12%,0%,4%,9
CCOc1ccccc1N1CCN(C(=O)C2c3ccccc3Oc3ccccc32)CC1,6.5µM*,16µM*,-14%,4
CN(C)/C=C1/C=C(c2ccccc2)OC1=O,18µM*,u,x,-23
Cc1cccn2c(=O)c3cc(C(=O)NCCC4=CCCCC4)n(C)c3nc12,9.2µM*,u,-18%,-10
COCCNC(=O)C1(C(F)(F)F)C/C(=C\CCO)CCCO1 (stereo unspecified),x,x,x,-14
COc1ccc(-c2cc(=O)c3c(O)c(OC)c(O)cc3o2)cc1,0%,u,10µM*,u
COc1ccc(NC(=O)CSc2cc(C)nc3c(-c4ccccc4)cnn23)cc1,9.2µM*,u,1%,-25
COC(=O)[C@H]1[C@H]2C[C@@H]3c4[nH]c5cc(OC)ccc5c4CCN3C[C@H]2C[C@@H](OC(=O)c2cc(OC)c(OC)c(OC)c2)[C@@H]1OC,30µM*!,u,-12%,11
CC(C)CN(C(=O)COC(=O)C12CC3CC(CC(C3)C1)C2)c1c(N)n(Cc2ccccc2)c(=O)[nH]c1=O,-21%,4.1µM*,-6%,-1
